# Source: the supplement of paper PMC6555819
# System: PPARa:RXRa (NR concentration 270 nM, RXRa partner concentration 90 nM)
# Assay: PBM binding z-score (relative to random genomic background probes); higher = stronger binding; sequences stand for … in GC…GCGATTGACAGCGTAGAATGAAGG
# Protocol: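 Protein-binding microarray (Agilent 4x180K custom design, double-stranded 60-nt probes: 5' GC cap, 34-nt variable region, 24-nt constant primer region; full probe sequence given). Purified or IVT nuclear receptor:RXRα heterodimers (3:1 NR:RXRα, mostly 270:90 nM) or homodimers were incubated for 1 h in PBS with 2% milk and no ligand, then detected with Alexa488 antibodies. Fluorescence from o1-orientation probes (~5 replicates averaged) was converted to z-scores against 500 random hg19 background probes. Variable regions are seed direct-repeat (DR0–DR5) sites, all their single-nucleotide variants and half-site ablations.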
row,Sequence,PBM binding z-score
1,TAGCCTAGGTCATGGGCCAGTGTACCACGCGAAC,4.38
2,AGTCAAAGTTCAGGACGAGGTAACGTTAAGCACG,3.34
3,CATACAGGGTCGGCTAGGCCAGAGTAGGGACGGC,0.514
4,TGTATGAGGTTAAAGATCAGGGAACGTGGCGTCG,4.16
5,TAGCCTAGGGCATTCAGGGGCCAGTATAGAAAGC,0.0278
6,AGAATGAGGTCATACGTAGATCAGGGAAGAAAGT,6.29
7,CTATGTAGGTTAGGGGGGTCATTCAGTTTGAAAG,5.95
8,AATACAGGGTGACTAGGCCAGAGTAGGTACGAAT,1.7
9,AAAACAGGGTCATCGTAGGCCAGAGTACGCACAG,6.26
10,CTATGTGGGTTAAGGGGGTCATTCAGTTTGAAAG,6.22
11,TAGCCTAGGTCATACAGGGGCCAGTATAGAAAGC,3.72
12,CCTACTGGGCCGTTCAGAGGTCATTGATCATATG,3.56
13,CGTCAAACTTCAACTAAGGTAACGTAAAGCACGC,0.493
14,CAAACTAGGTCAAGGTCTAAGTCGGTTTGTGCCA,4.92
15,TGTCAACGTTCAAAGGTAACGTAAGTATCCACAC,1.49
16,ACTTAAGGGTCAACGAGGTTATAGCACGCGTATA,6.46
17,TACCCTAGGTCATTGGGCCAGTATAGTACGCATC,4.06
18,TCTTGTAGATCGATAGAGGTTAAGAAAGTGCGCT,1.48
19,AGAATGAGATTACCAAAGATCAGGGAAACGCTTG,-0.285
20,TAGCCTAGGTTATGGGCCAGTATACCACGCGAAC,0.542

row,Sequence,PBM binding z-score
1,ATCGAAAGGTCGAAGGTGCGTATACCCACCCGAA,4.12
2,TAGCCTAGGTCATTCAGGGGCCAGCATAGAAAGC,3.89
3,CCAACTAGGTCAAAGGACAGTGAAAGGCGACGTA,5.08
4,TAGCCGAGGTCATTCAGGGGCCAGTATAGAAAGC,6.23
5,GCTTACGGGTCCAAGGTTATAGCATGAATAGAAT,1.78
6,CCTACTGGGCCAAAGAGGTCATTGATGCCGATAA,4.55
7,TCTGCTAGGTCATCGATGGTCAGCTAATCTGCTA,3.2
8,CAAAATAGGTCACGAAAGGTCAAAGTCGAATGAC,6.79
9,TCTGCTAGGTCAACGATGGTCAGTTAATCTGCTA,3.04
10,ATATGTAGGTTGGGGTCATTCAGAAAGTAGGGAA,6.11
11,CCTAGTTGTTCAGGAGGTCACACACCGGATATGA,4.17
12,GGAACGAGGTCAAGTTGATAGCAGAGTTTGATGG,6.38
13,CGAACAAGGTCACCAGGACAGTGAAGAGGTTGGA,6.12
14,CGAACGAGGTCAAAGGACAGTGAAAGGCGACGTA,6.37
15,CGAACTAGGTCGAGGACAGTGAATCTCCGCACGC,1.75
16,CGTCCAAGGTCGAAGGTCAGTGAAGAGATGACGG,4.7
17,GCTGCTAGGTCAACTGATGGTCAACTAAAGCTCG,3.72
18,CCTACTGGGCCATTCAGAGGGCATTGATCATATG,0.726
19,AGTCAAAGTTTATCTAGGTAACGTAAGATATGCT,2.17
20,TAGCCTAGGTCATGCGGGACAGTATAGTGTCGGC,3.53
